The values below come from PubChem BioAssay AID1851 (National Center for Advancing Translational Sciences (NCATS), 2009).

The whole screen tested about 16,000 compounds, of which about 5,700 (36%) were called active. About 24% were inconclusive and are not listed. Calls follow the shape of the dose curve; as a rule, active = well fitted curve in the direction sought with a large enough effect; inconclusive = small, poorly fitted or top-dose-only effect, or effect the other way; inactive = no such curve, though single readings can be large or run the other way. The list shows a part of the results.
% is scaled to controls: 0 for no effect and ±100 for the full control effect.

The target of this assay is Cytochrome P450 1A2 (Homo sapiens) (UniProt P05177). The assay is described as follows: Cytochrome panel assay with activity outcomes. The conditions noted are these: recombinant CYP, pro-luciferin dealkylation, luminescence, p450-cyp1a2; series mostly up to 57.1 µM.
Cytochrome P450 1A2 (Homo sapiens), sequence (P05177 whole entry, looked up): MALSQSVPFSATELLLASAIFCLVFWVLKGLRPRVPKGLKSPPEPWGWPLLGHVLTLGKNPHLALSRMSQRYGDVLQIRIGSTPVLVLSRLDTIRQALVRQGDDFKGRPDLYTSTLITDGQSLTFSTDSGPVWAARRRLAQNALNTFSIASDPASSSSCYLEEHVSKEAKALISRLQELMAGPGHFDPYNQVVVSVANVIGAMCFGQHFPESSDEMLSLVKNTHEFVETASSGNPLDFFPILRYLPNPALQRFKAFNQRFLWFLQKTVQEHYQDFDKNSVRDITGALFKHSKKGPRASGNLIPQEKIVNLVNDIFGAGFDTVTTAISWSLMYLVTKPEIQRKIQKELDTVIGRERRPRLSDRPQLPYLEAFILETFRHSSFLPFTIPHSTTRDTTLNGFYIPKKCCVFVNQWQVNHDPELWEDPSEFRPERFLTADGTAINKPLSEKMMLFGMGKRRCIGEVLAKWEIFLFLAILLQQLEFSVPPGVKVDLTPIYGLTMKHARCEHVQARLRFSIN
In general, AC50 refers to the concentration at which the activity in the assay is half-maximal. With `Cc1cccc(CNc2nc(-c3ccc4c(c3)OCO4)nc3ccccc23)c1`, the half-maximal activity concentration (AC50) was 0.631 µM (active).
Take `O=C(CCCNS(=O)(=O)c1cccc2nsnc12)NCCc1ccccc1`: the AC50 is 25.1 µM (active).
As to `COc1cccc(-c2cc(NCc3ccc(OC)cc3OC)ncn2)c1`, the half-maximal activity concentration (AC50) was 2 µM (active).
Consider `CC(=O)OC[C@@H]1O[C@@H](O/N=C2/C[C@@H](O)[C@@H](O)[C@@H]3[C@@H]4C(=O)N(C5CCCCC5)C(=O)[C@H]4CC[C@H]23)[C@H](OC(C)=O)[C@H](OC(C)=O)[C@@H]1OC(C)=O`, for which the activity, negative = inhibition is -1.1% [at 11.4 µM] (inactive).
Take `Cc1cc(C)n(-c2cc(N3CCN(S(=O)(=O)c4ccc(C)c(C)c4)CC3)ccc2[N+](=O)[O-])n1`: the AC50 entry was “inactive”.
Consider `CCCc1nn2c(=O)c(C(c3ccc(C)cc3)c3c(O)nc4sc(CCC)nn4c3=O)c(O)nc2s1`, for which the AC50 entry was “inactive”.
On the same count and under the same terms, to `COc1ccc2c(=O)cc(-c3ccncc3)oc2c1OC` belongs 1.58 µM (active).
Take `COC(=O)N1CCC2(CCCN(Cc3ccccc3OC)C2)CC1`: the AC50 result was “inactive”.
In the case of `c1ccc([P+](CC[P+](c2ccccc2)(c2ccccc2)c2ccccc2)(c2ccccc2)c2ccccc2)cc1`, the activity, negative = inhibition is -7.8% [at 11.4 µM] (inactive).
In the case of `CCCCC1CCC(c2nc(-c3ccccn3)no2)CC1` (stereo not drawn), the AC50 was 28.2 µM (active).
Take `Cn1c(=O)c2[nH]c(CS(=O)(=O)Cc3nc4c([nH]3)c(=O)n(C)c(=O)n4C)nc2n(C)c1=O`: the activity, negative = inhibition was -21.1% [at 2.29 µM] (inactive).
On to `CS(=O)(=O)Nc1cccc(-c2cncnc2Nc2ccccc2)c1`, for which the AC50 was 5.01 µM (active).
The same measure, in the same setting: as for `COc1ncc2nc(-c3cc(F)cc(F)c3)c(=O)n(C3CC3)c2n1`, the figure is 1.58 µM (active); as for `C#CCSc1nncn1C(=O)/C=C/c1ccccc1`, 15.8 µM (active).
On the same count and under the same terms, to `CCOC(=O)C1C(=O)C=C(c2ccc(C)cc2)CC1c1ccco1` (stereo not drawn) belongs 4.47 µM (active); to `CC(=O)N(CC(O)CN(C(C)=O)c1c(I)c(C(=O)NC[C@@H](O)CO)c(I)c(C(=O)NC[C@@H](O)CO)c1I)c1c(I)c(C(=O)NC[C@@H](O)CO)c(I)c(C(=O)NC[C@@H](O)CO)c1I`, “inactive”.
Take `CC(=O)C1=NOC(CNC(=O)c2c(-c3ccccc3Cl)noc2C)C1` (stereo not drawn): the AC50 entry was “inactive”.
The same measure, in the same setting: to `COc1ccc(NC(=O)N2CC3(CCN(C(=O)c4ccc(OC)cc4)CC3)C2)cc1` belongs “inactive”.
On to `OC[C@@H]1O[C@H](O)[C@@H](Cl)[C@H](O)[C@@H]1O`, for which the AC50 result is “inactive”.
On to `Cc1ccc(C(C(=O)NC2CCCCC2)N2CCN(C(=O)c3ccco3)CC2)cc1` (stereo not drawn), for which the AC50 result is “inactive”.
For `COc1cc(/C=C(\C#N)C(=O)c2ccc(O)c(O)c2)cc(I)c1O`, the concentration at half-maximal activity (AC50) was 15.8 µM (active).
`CC(C)(N)CO[C@H]1C[C@H]2CC[C@@]1(C)C2(C)C`: the activity, negative = inhibition is -8.25% [at 11.4 µM] (inactive).
On to `CC(C)(C)c1onc(OCP(=O)(O)O)c1C[C@@H](N)C(=O)O`, for which the AC50 result is “inactive”.
